FBPA Giardia inh = inhibitors of Giardia lamblia fructose-1,6-bisphosphate aldolase; purified Giardia FBPA; A8B2U2; AID 2451; 290,000 tested, 0.71% active; Potency, µM (highest dose often 59.6 µM), inactives show at the highest dose activity, negative = inhibition, most hits filed as inhibitors; also: potency is read from the fitted curve at half-maximal effect; % is scaled to controls: 0 for no effect and ±100 for the full control effect; nearly all actives have a fitted effect of over 55% in size
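Giardia FBPA (40 nM reagent) was preincubated 10 min at RT with compound (up to 57.5 uM final), then substrate plus GAPDH/TPI/NAD/arsenate coupling system with diaphorase/resazurin was added; resorufin fluorescence (525/598 nm) was read after 20 min.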
Cycloheximide cs = affects cycloheximide protein synthesis inhibition readout, counter-screen; 300,000 tested, 12% active; AID 2314; cell reporter, cycloheximide protein synthesis inhibition counterscreen; max response, %; in the data active = max response mostly above about 13%, no sharp cut-off; inactive = mostly below about 14%; also: read at 38.3 µM for the half of the compounds with a filed dose; 0% is about no effect
Sm TGR inh = blocks Schistosoma mansoni thioredoxin glutathione reductase; 360,000 tested, 3% active; Q962Y6; Potency, µM (top dose mostly 114 µM), for the others: at the top dose activity change, negative = inhibition, actives largely listed as inhibitors; AID 485364; purified TGR, DTNB reduction, TNB absorbance 405 nm; also: potency is read from the fitted curve at half-maximal effect; % is scaled to controls: 0 for no effect and ±100 for the full control effect; nearly all actives have a fitted effect of over 60% in size
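Kinetic colorimetric format: TGR-catalysed, NADPH-driven DTNB reduction monitored via TNB absorbance. Enzyme dispensed at 20 nM; compound exposure 15 min at room temperature before reaction start.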
TbPYK inhibitor = blocks Trypanosoma brucei pyruvate kinase; 410,000 tested, 0.12% active; TbPYK enzyme, Kinase-Glo Plus ATP luminescence, 45 min; Potency, µM (highest dose often 76.8 µM), for the others: at the highest dose activity, negative = inhibition, actives largely listed as inhibitors; AID 624173; Q57TT1; also: potency is read from the fitted curve at half-maximal effect; % is scaled to controls: 0 for no effect and ±100 for the full control effect; nearly all actives have a fitted effect of over 50% in size
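Screened from lowest to highest concentration, compounds were pinned into TbPYK/substrate mixtures, and ADP (130 uM final) was added. Plates sat at room temperature for 45 min prior to Kinase-Glo Plus detection by luminescence.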
Shiga inhibitor = Shiga toxin inhibition | Vero cells, Shiga toxin protein synthesis inhibition reporter | inhibition, % at 38.7 µM | 290,000 tested, 9.2% active | AID 2315; in the data active = inhibition mostly above about 28%, no sharp cut-off; inactive = mostly below about 43%; also: 0% is about no effect
LmPK inh = LmPK (Leishmania mexicana) enzyme inhibition; Potency, µM (top dose mostly 57.5 µM), without a hit: top-dose activity change, negative = inhibition, usual class: inhibitors; Q27686; AID 1721; 290,000 tested, 0.37% active; purified LmPK, Kinase-Glo ATP luminescence, 1 h; also: potency is read from the fitted curve at half-maximal effect; % is scaled to controls: 0 for no effect and ±100 for the full control effect
Target sequence (Q27686 whole entry, looked up): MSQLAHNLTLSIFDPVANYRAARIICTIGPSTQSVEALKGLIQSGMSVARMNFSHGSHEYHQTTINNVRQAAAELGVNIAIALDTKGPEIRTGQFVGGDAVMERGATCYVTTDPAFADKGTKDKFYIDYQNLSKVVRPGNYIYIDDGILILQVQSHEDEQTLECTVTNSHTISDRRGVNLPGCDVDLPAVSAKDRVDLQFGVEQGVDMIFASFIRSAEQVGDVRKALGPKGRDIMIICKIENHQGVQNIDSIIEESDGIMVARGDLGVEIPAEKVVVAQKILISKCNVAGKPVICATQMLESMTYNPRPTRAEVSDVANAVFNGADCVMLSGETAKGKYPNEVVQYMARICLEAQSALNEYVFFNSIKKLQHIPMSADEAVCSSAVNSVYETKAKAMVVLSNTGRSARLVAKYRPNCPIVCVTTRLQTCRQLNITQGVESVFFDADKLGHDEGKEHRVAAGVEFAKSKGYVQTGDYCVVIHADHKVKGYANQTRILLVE
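0.1 nM LmPK, 0.5 mM PEP, 0.1 mM ADP; 50 mM imidazole pH 7.2, 7 mM MgCl2, 50 mM KCl; 1 h RT. Kinase-Glo luminescence readout, normalized to no-enzyme (full inhibition) and uninhibited wells.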
* hit, by the source's call; u = inconclusive; x = no result shown; + = active, no number; [ ] = another dose, or the depositor's remark. Many of the other results were omitted from the sample, so hits are more common in it than they were. Unless noted, calls follow the shape of the dose curve; as a rule, active = well fitted curve in the direction sought with a large enough effect; inconclusive = small, poorly fitted or top-dose-only effect, or another doubt; inactive = no such curve, though single readings can be large; an effect the other way counts as inactive or inconclusive.

SMILES	FBPA Giardia inh	Cycloheximide cs	Sm TGR inh	TbPYK inhibitor	Shiga inhibitor	LmPK inh
CCN(Cc1ccccc1)C(=O)C1CCC(CNS(=O)(=O)c2ccc3c(c2)CCCC(=O)N3)CC1 (stereo not given)	x	x	-4.6%	-3.0%	x	x
COc1ccc(CNC(=O)CS(=O)Cc2nc(-c3ccc(C)cc3)oc2C)cc1 (stereo not given)	7.1%	-0.8	50.1µM*	2.7%	-11.5	9.5%
COc1ccc(CNC(=O)C2CCN(S(=O)(=O)c3c(C)noc3/C=C/c3ccccc3F)CC2)cc1	x	x	-4.8%	-4.5%	x	x
O=Cc1ccc(OCC(=O)N2CCc3ccccc32)c(Br)c1	x	x	-2.5%	-2.6%	x	x
NNS(=O)(=O)c1ccc(Sc2ccccn2)c([N+](=O)[O-])c1	-2.7%	14.6*	-8.2%	-0.2%	35.7	6.9%
Clc1ccc(-c2cc3ccccc3[nH]2)cc1	-2.0%	62.4*	-22.1%	2.7%	110.2*	2.6%
CCc1[nH]nc(C(=O)N/N=C/c2ccncc2)c1C	x	23.7*	0.7%	-0.9%	50.1*	-16.9%
CCC(C)c1ccc(NC(=S)NN2CCOCC2)cc1 (stereo not given)	-16.7%	42.3*	u	1.0%	87.3*	8.0%
Cc1ccc(-c2cc(C(F)F)n3ncc(C(=O)N4CCCc5ccccc54)c3n2)cc1	2.4%	-0.9	1.9%	-4.5%	-0.7	8.1%
COc1ccccc1-c1cc(C(F)(F)F)nc(S(=O)(=O)CCCC(=O)N2CCCCC2C)n1 (stereo not given)	-0.3%	14.5	22.4µM*	-3.3%	-3.4	1.9%
Cc1ccc(CSc2nc3cccnc3n2Cc2ccc(C(=O)NCCc3cccs3)cc2)cc1	x	x	3.7%	4.0%	x	x
COc1ccc(C(=O)N2CCC[C@@]3(CCN(Cc4ccc(C#N)cc4)C3)C2)cc1	-2.3%	x	x	0.0%	x	x
Cc1cc(C)cc(NC(=O)CSc2nnc(-c3ccccc3C)o2)c1	-8.2%	36.1*	-16.1%	-3.0%	43.3	0.5%
COc1ccc2cc(C(=O)N3CCc4ccccc43)[nH]c2c1	-20.0%	33.6*	7.8%	-13.8%	99.8*	-0.1%
COc1ccc(-n2c(COc3ccc(C)cc3)n[nH]c2=S)cc1	u	-0.9	0.0%	u	-24.4	-12.0%
C/C(=N\Nc1ccccc1C)c1cccnc1	-6.3%	-3.1	35.5µM*	2.2%	6.8	-4.1%
COc1ccc(NC(=O)c2ccc3c(c2)OCCO3)cc1OC	-0.8%	21.7*	2.2%	0.0%	62.1*	-22.7%
O=C1C2C3C=CC(C4CC34)C2C(=O)N1/N=C/c1ccc([N+](=O)[O-])o1 (stereo not given)	u	21.9*	0.0%	-6.1%	16.0	10.0%
CC(=O)Nc1ccc(NC(=O)c2cc(-c3cc(C)cc(C)c3O)n[nH]2)cc1	1.7%	22.6*	-13.3%	-1.7%	31.5	-4.4%
O=C(Nc1ccc(NC(=S)NC(=O)c2ccco2)cc1)c1ccccc1	-8.5%	0.8	-32.2%	0.6%	25.4	0.2%
Cc1ccc(/C=N/NC(=O)c2cc(C)oc2C)o1	-2.1%	15.4*	-15.8%	5.6%	21.1	-10.5%
Cn1c(NC(=O)CCc2ccccc2)cc(=O)n(C)c1=O	6.5%	43.3*	-2.0%	0.2%	70.5*	-1.2%
CCOC(=O)c1c(NC(=O)Nc2ccc(F)cc2)sc(C(=O)N(C)C)c1C	x	x	0.7%	-3.6%	x	x
CCOC(=O)COc1nc(-c2ccco2)cc(-c2ccco2)c1C#N	-1.3%	-2.6	31.6µM*	-8.7%	8.3	12.7%
O=C(Nc1ccc(N2CCCC2)c(Cl)c1)c1cccc(-c2cc3ccccc3oc2=O)c1	0.4%	0.6	-12.0%	-9.0%	-11.4	1.6%
SMILES	FBPA Giardia inh	Cycloheximide cs	Sm TGR inh	TbPYK inhibitor	Shiga inhibitor	LmPK inh
CCOc1ccc(CCn2c3c(c(=O)[nH]c2=O)C(NC(=O)c2ccccc2)(C(F)(F)F)C(=O)N3)cc1OCC (stereo not given)	x	x	12.6%	0.9%	x	x
CCc1ccc(CNC(=O)C2CCCN(c3nn4cc(-c5ccc(F)cc5)nc4s3)C2)cc1 (stereo not given)	x	x	7.4%	-1.2%[15.4 µM]	x	x
Cc1nc(CC(=O)Nc2cccc(C)c2C)cs1	x	x	1.6%	0.4%	x	x
Cc1cc(NC(=O)NCc2ccc3c(c2)CCN3C(=O)c2ccccc2)ccc1Br	x	x	-13.9%	8.1%	x	x
Cc1cc(N(C)Cc2ccccc2)nc(-c2ccccc2)n1	1.3%	15.4	-13.5%	3.9%	50.4	-13.0%
CCSc1nnc(Nc2ccccc2)s1	-3.5%	33.5*	1.1%	2.7%	90.2*	-14.6%
